Assay results reported in the supplement of paper PMC12636033.
± gives the standard deviation of the averaged measurements. Whole data set: some 33,000 sequences, median “E-score (rank enrichment, -0.5 to 0.5)” near -0.0028, cut for the highest 2% near 0.23. The entries come from a sample that favours the highest values as a whole.

The sequences below were run on 2Sb-muMax20 (muMax20 with two 1,3-bis(methyl)benzene Cys staples, A13C/A17C and Q88C/A92C, C-terminal Lys) (assay: PBM 8-mer E-score (E-score (rank enrichment, -0.5 to 0.5)); higher = stronger preferential binding).
Experimental: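 Protein binding microarray (universal PBM chip covering all 10-mers in fixed probe flanks) with chemically synthesized human Max(13-93) bHLH-LZ analogs (not full-length Max) bearing noncanonical residues (hArg, Tha, Aib, Nle at 65) and aromatic Cys staples. Read-out per 8-mer (and its reverse complement): E-score (rank-based enrichment, -0.5 to 0.5) and Z-score of median probe intensity.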

| Sequence | PBM 8-mer E-score |
| --- | --- |
| ATCAGCCC | 0.231 ± 0.03 |
| ACGTGTAG | -0.0126 ± 0.035 |
| AGTTAACA | 0.138 ± 0.09 |
| AGTGTGCA | 0.127 ± 0.052 |
| TAATAACA | 0.0232 ± 0.011 |
| ATATCTTC | 0.249 ± 0.029 |
| CCATCGAG | -0.0349 ± 0.043 |
| AAACATAG | 0.0193 ± 0.016 |
| CTCCCCTC | 0.147 ± 0.072 |
| CGGTACCC | -0.133 ± 0.015 |
| CATGTACG | 0.311 ± 0.024 |
| AGGTAAAC | -0.0251 ± 0.11 |
| AACCGTAT | -0.0505 ± 0.036 |
| CTAACAAG | 0.0426 ± 0.045 |
| AAATGTGG | 0.114 ± 0.11 |
| CTATCAAG | 0.0675 ± 0.11 |
| GTTATTAA | 0.0581 ± 0.1 |
| ACACGTAC | 0.0764 ± 0.051 |
| ACGTCGGC | 0.0307 ± 0.079 |
| AATTATTA | 0.18 ± 0.032 |
| TACGTGAA | 0.0248 ± 0.06 |
| TCCTGGAA | -0.283 ± 0.06 |
| ATTGATTA | 0.0825 ± 0.032 |
| CACTGCGG | -0.115 ± 0.052 |
| CCATGGGG | -0.134 ± 0.03 |

| Sequence | PBM 8-mer E-score |
| --- | --- |
| ATCACGTG | 0.4 ± 0.014 |
| ATACAACA | 0.239 ± 0.053 |
| ATATGAAT | 0.269 ± 0.0035 |
| AGTCGAAG | 0.0391 ± 0.095 |
| TCCCCTAA | 0.196 ± 0.03 |
| TGCATGCA | 0.132 ± 0.01 |
| ACGCTGAC | -0.0415 ± 0.018 |
| AGTACGTA | 0.183 ± 0.018 |
| AGCCGCGG | -0.23908 ± 0.00016 |
| ACAATCTC | 0.149 ± 0.018 |
| AAACTTGC | 0.254 ± 0.025 |
| AACCGATA | -0.0929 ± 0.094 |
| CAGCTCCG | -0.19 ± 0.065 |
| GAAACAAC | 0.0094 ± 0.1 |
| AGGGGCTG | 0.252 ± 0.036 |
| ATCGGGAG | -0.0438 ± 0.039 |
| TCACCCAA | 0.154 ± 0.032 |
| AGAAACAT | 0.0919 ± 0.038 |
| GAGCCAAA | -0.057 ± 0.017 |
| TCATACAA | 0.235 ± 0.035 |
| ATGCATCG | 0.0238 ± 0.0075 |
| GCGCTGAC | 0.0819 ± 0.0047 |
| ACTGTTCT | 0.114 ± 0.014 |
| TCTGTGCA | -0.0114 ± 0.085 |
| CCAATTGA | 0.252 ± 0.0093 |

| Sequence | PBM 8-mer E-score |
| --- | --- |
| AAATATAT | 0.313 ± 0.02 |
| TCTCGCCA | 0.0619 ± 0.024 |
| ATGAACGG | -0.111 ± 0.0086 |
| AACATACA | 0.153 ± 0.061 |
| CCCCCTTC | -0.174 ± 0.065 |
| CGGGGGAA | -0.121 ± 0.028 |
| ATGGGGCA | 0.247 ± 0.015 |
| CACAGCAA | 0.0823 ± 0.098 |
| TATTGGAA | 0.0585 ± 0.0063 |
| GCCCTCAA | 0.0476 ± 0.024 |
| GGAATGTA | 0.0875 ± 0.012 |
| GACAGGAC | -0.0924 ± 0.0031 |
| ACCGGGAT | -0.253 ± 0.025 |
| ACCCACCT | 0.13 ± 0.029 |
| AATAATGT | 0.283 ± 0.0037 |
| CAGTCCTC | 0.00033 ± 0.011 |
| ACGGCCAA | -0.0314 ± 0.0051 |
| TACATACA | 0.235 ± 0.031 |
| GACGTGCC | -0.174 ± 0.023 |
| ATAAGGAC | -0.0224 ± 0.047 |
| CCTTGTTC | -0.00956 ± 0.048 |
| GTTTTGTA | 0.279 ± 0.035 |
| ACGATCGC | 0.0439 ± 0.021 |
| ACATACCC | -0.0475 ± 0.056 |
| ACACGTGC | 0.409 ± 0.0079 |

| Sequence | PBM 8-mer E-score |
| --- | --- |
| CTGAACTA | -0.149 ± 0.065 |
| TACGTGGA | 0.0786 ± 0.0068 |
| ATATAAAT | 0.2095 ± 0.00022 |
| AGTATCTA | 0.329 ± 0.0077 |
| ATGAATGC | 0.164 ± 0.06 |
| TAACACAA | 0.232 ± 0.058 |
| AATTGCTA | 0.268 ± 0.048 |
| AGAACAAA | 0.13 ± 0.046 |
| ATGAAATG | 0.277 ± 0.066 |
| TAACTAGA | 0.238 ± 0.031 |
| CCCATAAG | 0.277 ± 0.06 |
| CGTCCGTC | -0.11 ± 0.051 |
| CGTCCGAA | -0.121 ± 0.017 |
| AGGGGTAA | 0.202 ± 0.014 |
| ACAGGATA | 0.046 ± 0.059 |
| ACCCTTGA | -0.145 ± 0.041 |
| TATCAACA | 0.0969 ± 0.067 |
| CCCCCTCC | -0.0384 ± 0.17 |
| AAAATTTC | 0.0563 ± 0.036 |
| GTCGTAAC | 0.00633 ± 0.033 |
| AACGTTCA | 0.0627 ± 0.039 |
| GTATAAAA | 0.247 ± 0.042 |
| AAATAGTA | 0.175 ± 0.0028 |
| ATAAATAG | 0.111 ± 0.04 |
| ATAACATC | 0.211 ± 0.049 |

| Sequence | PBM 8-mer E-score |
| --- | --- |
| ACTAGCCT | 0.134 ± 0.035 |
| ACGAGGGG | 0.0607 ± 0.017 |
| TAACGCGA | 0.0123 ± 0.0097 |
| TGCGAGCA | 0.146 ± 0.052 |
| ACATTCCA | -0.0113 ± 0.025 |
| ATACGCAA | 0.303 ± 0.0063 |
| CGCCCCCC | -0.286 ± 0.14 |
| AACCCAAT | -0.0928 ± 0.095 |
| ACGGGTAA | 0.0152 ± 0.05 |
| CAAGAGTC | -0.073 ± 0.074 |
| GTTAAATA | 0.23 ± 0.023 |
| TACAACAA | 0.268 ± 0.0087 |
| ACTAGTAG | 0.113 ± 0.013 |
| AGGGGCAC | -0.0355 ± 0.044 |
| CTGTGCGC | 0.0257 ± 0.14 |
| CCCTACGA | 0.232 ± 0.0033 |
| ATGTAGTG | 0.156 ± 0.049 |
| CACGTGTC | 0.366 ± 0.032 |
| CACAACAC | 0.219 ± 0.035 |
| AAAAGCTA | 0.236 ± 0.025 |
| AGCGAAAA | 0.212 ± 0.006 |
| ACGTGGCC | -0.0906 ± 0.018 |
| CACAGTAG | -0.0155 ± 0.0072 |
| AACCCATA | 0.229 ± 0.016 |
| CGACGCAG | -0.238 ± 0.017 |

| Sequence | PBM 8-mer E-score |
| --- | --- |
| AATTGGTG | 0.142 ± 0.023 |
| ATAGGAAT | -0.00103 ± 0.048 |
| CCTTTCAC | 0.0485 ± 0.022 |
| TCTCCCCA | 0.164 ± 0.047 |
| CAAGGCAA | 0.0983 ± 0.056 |
| ACTTACTA | 0.258 ± 0.042 |
| TATATACA | 0.173 ± 0.0038 |
| CACCCATA | 0.21 ± 0.0057 |
| AAGAGGGC | 0.0019 ± 0.0019 |
| CGAACAAG | -0.08043 ± 0.00071 |
| TAAGTGTA | -0.00771 ± 0.18 |
| ACATCGGT | -0.142 ± 0.022 |
| TGACCCCA | 0.111 ± 0.032 |
| ACTCTTTC | 0.0291 ± 0.035 |
| AACGTGCC | 0.0151 ± 0.03 |
| CGGTCGGA | -0.196 ± 0.0063 |
| GGCATTAA | -0.00398 ± 0.043 |
| CTAGGGGA | 0.117 ± 0.028 |
| AGTATTAT | -0.0141 ± 0.036 |
| TCGGGCAA | -0.0563 ± 0.02 |
| CACTAATA | 0.113 ± 0.031 |
| AGACCGCC | -0.0551 ± 0.0086 |
| AAATTATG | 0.168 ± 0.0019 |
| ATGCCATA | 0.246 ± 0.022 |
| GACACATA | 0.0252 ± 0.086 |

| Sequence | PBM 8-mer E-score |
| --- | --- |
| CTATTAGA | -0.0815 ± 0.044 |
| TATATCCA | 0.157 ± 0.048 |
| GAACCTTA | 0.14 ± 0.038 |
| GATAGCCC | 0.0239 ± 0.026 |
| AGCCCACC | -0.043 ± 0.018 |
| ACATGGGA | 0.0654 ± 0.083 |
| AGCGCTCA | -0.0925 ± 0.0074 |
| CCGTAGAG | -0.0843 ± 0.033 |
| TAACTGGA | -0.0436 ± 0.0063 |
| ACGTCTTA | -0.193 ± 0.025 |
| CCGTGGAG | -0.106 ± 0.074 |
| GACTCTTA | 0.151 ± 0.032 |
| CAGCTGAA | -0.0746 ± 0.0082 |
| AATACGTG | 0.0524 ± 0.012 |
| ATTAAGTA | 0.236 ± 0.026 |
| CACGTATA | 0.0602 ± 0.053 |
| CTAAATTA | 0.0224 ± 0.0043 |
| AATAGTGT | 0.1565 ± 0.001 |
| CTTGGGAA | -0.0626 ± 0.05 |
| GATAACCA | 0.25 ± 0.0028 |
| AGTCATTA | 0.0586 ± 0.056 |
| ACGACGAC | -0.124 ± 0.0076 |
